# About 45 (2%) of roughly 2,000 compounds were called active. This excerpt belongs to a sample that is enriched for actives. A number with no mark means an inactive call.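 The calls were made as follows: active = inhibition above the screen-wide mean inhibition plus 3 SD (cut at about 44% in these data); inactive = the rest.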
# Molecular target: Perilipin-1 (Homo sapiens) + 1-acylglycerol-3-phosphate O-acyltransferase ABHD5 (Homo sapiens) (UniProt O60240+Q8WTS1)
# Assay: ABHD5-PLIN1 interaction inhibitors, pilot screen, cell lysate, split luciferase complementation, luminescence, NIH validation set (AID 493027);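 also: 0% = DMSO wells with the 100% control not disclosed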
# Details: split G. princeps luciferase complementation, 4 h; at 7.9 µM, hits give high values
# Perilipin-1 (Homo sapiens) + 1-acylglycerol-3-phosphate O-acyltransferase ABHD5 (Homo sapiens), sequence (O60240 whole entry, looked up): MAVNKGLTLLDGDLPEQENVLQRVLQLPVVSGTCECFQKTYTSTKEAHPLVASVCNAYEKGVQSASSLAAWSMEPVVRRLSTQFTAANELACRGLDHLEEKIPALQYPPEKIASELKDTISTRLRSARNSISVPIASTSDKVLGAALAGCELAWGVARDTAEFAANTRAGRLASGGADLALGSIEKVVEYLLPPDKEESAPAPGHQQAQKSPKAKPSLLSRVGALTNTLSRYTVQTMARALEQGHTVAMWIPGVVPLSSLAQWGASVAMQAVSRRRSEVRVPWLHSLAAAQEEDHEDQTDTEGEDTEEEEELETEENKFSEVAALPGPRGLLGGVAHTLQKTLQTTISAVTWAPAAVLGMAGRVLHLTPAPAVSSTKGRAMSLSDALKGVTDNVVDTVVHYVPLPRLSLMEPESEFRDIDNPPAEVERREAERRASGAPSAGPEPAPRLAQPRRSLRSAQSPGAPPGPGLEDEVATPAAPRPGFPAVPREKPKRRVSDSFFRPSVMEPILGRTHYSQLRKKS
# Perilipin-1 (Homo sapiens) + 1-acylglycerol-3-phosphate O-acyltransferase ABHD5 (Homo sapiens), sequence (Q8WTS1 whole entry, looked up): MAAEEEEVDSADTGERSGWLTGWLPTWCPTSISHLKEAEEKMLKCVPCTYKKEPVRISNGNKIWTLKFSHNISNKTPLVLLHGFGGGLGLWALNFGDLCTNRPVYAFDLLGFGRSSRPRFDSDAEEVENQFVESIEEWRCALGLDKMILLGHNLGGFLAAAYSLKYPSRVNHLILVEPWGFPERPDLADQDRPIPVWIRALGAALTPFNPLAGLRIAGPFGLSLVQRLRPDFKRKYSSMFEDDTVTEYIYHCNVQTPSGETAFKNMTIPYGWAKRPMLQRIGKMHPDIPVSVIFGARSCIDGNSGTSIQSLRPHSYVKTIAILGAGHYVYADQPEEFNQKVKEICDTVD
row,Compound,inhibition
1,O=C(Cc1ccccc1[N+](=O)[O-])NCCCN1CCOCC1,-7.14%
2,CS(=O)(=O)Nc1cccc(C(=O)CC2(O)C(=O)Nc3ccc(Br)cc32)c1 (configuration not stated),-3.35%
3,CSCCC(NC(=O)OC(C)(C)C)C(=O)Oc1ccc2c(=O)c(-c3ccc4c(c3)OCCO4)coc2c1 (configuration not stated),67.4% (active)
4,COc1ccc(CCNC(=O)c2ccc(Cl)cc2)cc1OC,-5.87%
5,Cc1ccc2[nH]c3c(c2c1)CCNC3=O,-4.86%
6,CCCCC/C=C\C[C@H](O)/C=C/c1cccc(C[C@H](O)CCCCO)n1,57.6% (active)
7,COc1ccc(C2C(C#N)=C(N)Oc3cc(C)[nH]c(=O)c32)c(OC)c1OC (configuration not stated),-14.5%
8,CCc1ccc(/C=C2\Oc3cc(OC(=O)N4CCOCC4)ccc3C2=O)cc1,17.4%
9,COc1ccc(C(=O)Nc2nc3ccccc3c(=O)[nH]2)cc1,-4.92%
10,CC(C)N1C(=O)/C(=C\c2nc3ccccc3c(=O)[nH]2)c2ccccc21,70.2% (active)
11,COc1ccc(-c2c(NC(=O)c3ccco3)n(C)c3ccccc3c2=O)cc1,-10.8%
12,O=Cc1ccc(OC(=O)c2cccnc2)cc1,-5.64%
13,CC1(C)CC(=O)c2cc(O)ccc2O1,-2.35%
14,COc1ccc2[nH]c(C)c(CN3CCC(C)CC3)c(=O)c2c1,-4.96%
15,COc1cc2c(cc1OC)-c1nnc(C)n1C(C)(C)C2,-2.21%
16,O=C(/C=C/c1ccc2c(c1)OCO2)NCc1ccc(F)cc1,-2.57%
17,CN(C)CCCN1c2ccccc2Sc2ccccc21,-3.33%
18,Cc1cccc(OCC(=O)Nc2ccc(C(=O)NCC(C)C)cc2)c1,-6.6%
19,COC(=O)C1=C(C)NC(C)=C([N+](=O)[O-])C1c1ccccc1C(F)(F)F (configuration not stated),1.42%
20,CC1(c2ccccc2)CC(C)(C)N2C(=O)C(=O)c3cccc1c32 (configuration not stated),65.7% (active)
21,CCCOc1ccc(-c2cc(C(=O)NCC3CCCO3)c3ccccc3n2)cc1 (configuration not stated),-2.49%
22,CCNC1=C(Cl)C(=O)c2ccccc2C1=O,-12.7%
23,COc1ccc2c(c1O)Cc1ccccc1C2=O,12%
24,COc1ccc(CCN=CC2=C(O)CC(C)(C)CC2=O)cc1,-4.85%
25,CC(CN1c2ccccc2Sc2ccccc21)N(C)C (configuration not stated),-9.88%
26,Cc1ccc2c(c1)C(O)(CC(=O)/C=C/C=C/c1ccccc1)C(=O)N2 (configuration not stated),16.4%
27,CC(C)(C)C(=O)NC(=S)Nc1sc2c(c1C(N)=O)CCC2,1.49%
